This is a sample that favours compounds with a hit; in the whole collection about 1.6% have one here.
KCNQ2 block = rat KCNQ2 potassium channel inhibitors, primary screen, cell-based, CHO-K1, FluxOR thallium flux, B-score | Potassium voltage-gated channel subfamily KQT member 2 (Rattus norvegicus), O88943 | 20 min; hits give low values | B-score at 10 µM | actives 1.1% (n = 310,000);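 active = fluorescence ratio B-score at most minus 3 library SDs, with starting brightness B-score within 2 library SDs, cut at about -5.5 in these data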
KCNQ2 enhance = potentiators of rat KCNQ2 potassium channel | Potassium voltage-gated channel subfamily KQT member 2 (Rattus norvegicus), O88943 | CHO-K1 KCNQ2, FluxOR thallium flux fluorescence; hits give high values | B-score at 10 µM | actives 0.54% (n = 310,000);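 active = fluorescence ratio B-score at least 3 SD of library B-scores, with initial fluorescence B-score within 3 of them, cut at about 5.3 in these data; same plate scores as AID 2156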;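 note: B-score of peak minus minimum over baseline fluorescence ratio after K+ and Tl+ stimulus; positive B-score means potentiation of KCNQ2 with more thallium influx and brighter signal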
Kir21 conf inh = mouse Kir2.1 channel blockers, retest, confirmation, cell-based, FluxOR thallium flux, duplicate | actives 41% (n = 2,300) | Kir2.1-expressing cells, FluxOR thallium flux fluorescence; hits give low values | Tl flux remaining, % of negative control (hits give low values), % at 10 µM | shares compounds with KCNQ2 enhance | AID 2032, 2009;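 active = Primary-screen hit whose thallium flux fell at least 3 control SD below untreated wells in both duplicates, with normal baseline fluorescence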;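 note: 0% = blank wells without stimulus and 100% = stimulated no-compound controls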
HEK293 ctr = parental HEK293 activity in Kir2.1 inhibitor counter-screen. shares compounds with KCNQ2 enhance. FluxOR signal as % of negative control (100 = no effect), % at 10 µM. actives 19% (n = 2,300). AID 2105. parental HEK293 cells, FluxOR thallium flux fluorescence; 0% = unstimulated blank wells;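 active = dye signal at least 3 control SD above or below untreated wells in both duplicates, raw fluorescence within 3, either direction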;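 note: percent is based on the flux ratio of peak minus minimum fluorescence over baseline F0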
CHO-K1 Tl ctr = nonspecific thallium flux increase in parental CHO-K1, confirmation, counter-screen for KCNQ2 potentiator project, cell-based, FluxOR thallium flux, duplicate; activity increase over 3SD of controls, % at 10 µM; AID 2282, 2010; parental CHO-K1 cells, FluxOR thallium flux fluorescence; zero = vehicle mean+3SD, 100% = vehicle-minus-blank window; shares compounds with KCNQ2 enhance; actives 43% (n = 1,200);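 active = signal rise of at least 3 SD above the untreated control mean, in both duplicate wells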;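 note: counter screen of KCNQ2 potentiator hits so any rise reflects channel-independent effects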
KCNQ1 pot spec = human KCNQ1 channel potentiation off-target, confirmation, selectivity assay for KCNQ2 potentiator project, cell-based, CHO, FluxOR thallium flux. activation over 3SD threshold, % at 10 µM. actives 28% (n = 1,200). shares compounds with KCNQ2 enhance. CHO KCNQ1 stable, FluxOR thallium flux fluorescence; beyond 3SD, as % of vehicle-control signal;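 active = fluorescence ratio rise of at least 3 SD of vehicle wells above their mean, in both replicate wells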;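 note: 0% = vehicle mean plus 3 SD and 100% = vehicle minus unstimulated blank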
Target sequence (P51787 whole entry, looked up): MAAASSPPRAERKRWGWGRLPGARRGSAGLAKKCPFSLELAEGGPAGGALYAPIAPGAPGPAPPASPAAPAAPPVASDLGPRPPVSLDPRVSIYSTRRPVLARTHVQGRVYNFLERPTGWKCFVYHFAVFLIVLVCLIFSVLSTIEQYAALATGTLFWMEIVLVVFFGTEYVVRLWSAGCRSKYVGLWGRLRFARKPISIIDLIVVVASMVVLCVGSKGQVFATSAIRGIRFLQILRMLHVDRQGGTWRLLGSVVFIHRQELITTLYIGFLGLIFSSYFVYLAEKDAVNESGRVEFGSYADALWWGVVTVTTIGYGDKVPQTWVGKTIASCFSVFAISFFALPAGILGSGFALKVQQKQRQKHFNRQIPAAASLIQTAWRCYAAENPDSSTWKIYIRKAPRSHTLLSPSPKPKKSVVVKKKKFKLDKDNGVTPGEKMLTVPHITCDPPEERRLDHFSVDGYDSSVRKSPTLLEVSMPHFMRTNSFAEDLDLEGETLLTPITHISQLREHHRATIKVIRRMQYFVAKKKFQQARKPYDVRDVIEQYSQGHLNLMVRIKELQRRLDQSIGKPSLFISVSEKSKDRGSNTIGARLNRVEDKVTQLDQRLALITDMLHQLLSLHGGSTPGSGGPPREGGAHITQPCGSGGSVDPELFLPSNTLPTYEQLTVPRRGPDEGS
KCNQ2 pot confirm = rat KCNQ2 channel potentiators, confirmation, cell-based, CHO, FluxOR thallium flux, duplicate; potentiation, less the hit threshold, % at 10 µM; actives 68% (n = 1,200); shares compounds with KCNQ2 enhance; CHO-KCNQ2 cells, FluxOR thallium flux fluorescence;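 active = fluorescence ratio rising 3 SD or more over the vehicle control mean in both replicates, plus primary screen hit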;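 note: peak minus minimum thallium fluorescence divided by baseline after K/Tl stimulus; 0% = vehicle mean plus 3 SD and 100% = vehicle minus unstimulated blank difference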
Kir21 spec = mouse Kir2.1 channel activation off-target, confirmation, selectivity assay for KCNQ2 potentiator project, cell-based, HEK293, FluxOR thallium flux. shares compounds with KCNQ2 enhance. HEK293 Kir2.1, FluxOR thallium flux fluorescence. activity over 3SD threshold, % at 10 µM. actives 2% (n = 1,200). AID 2345, 2010;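 active = fluorescence ratio rise of at least 3 SD above the vehicle-control mean, seen in both replicates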;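 note: 0% = vehicle mean plus 3 SD and 100% = vehicle minus no-stimulus blank window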
KCNQ2 W236L pot = potentiators of retigabine-insensitive KCNQ2 W236L, mechanism study for KCNQ2 potentiator project, cell-based, rat KCNQ2 W236L, CHO, automated patch clamp. shares compounds with KCNQ2 enhance. automated patch clamp current. current increase over 3SD of negative controls (%), hits give high values, % at 25 µM. actives 10% (n = 940). AID 2558, 2010;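 active = current increase at least 3 SD of the untreated controls above them in both duplicate recordings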
* marks the source's active call; other numbers are inactive results; i = inactive; . = no result given.

SMILES	KCNQ2 block	KCNQ2 enhance	Kir21 conf inh	HEK293 ctr	others
COc1ccc(/C=C/C(=O)NCC(=O)N=Nc2c(O)[nH]c3ccc([N+](=O)[O-])cc23)cc1	i	.	.	.
COc1ccccc1N1CCN(C(=O)c2ccc3[nH]c(C)c(C)c3c2)CC1	i	.	.	.
CCOC(=O)C1(Cc2ccccc2C(F)(F)F)CCN(CC2CC2)CC1	i	.	.	.
CC(C)Cn1c(=O)c(C(=O)NCc2ccccn2)c(O)c2ccccc21	i	15*	i	i	CHO-K1 Tl ctr=-15.5;KCNQ1 pot spec=-13.7;KCNQ2 pot confirm=-13.0;Kir21 spec=-27.0
O=C(Cn1ccc2ccccc2c1=O)NCCC(=O)Nc1cccc(Cl)c1	i	.	.	.
Cc1ccc(-c2csc(=S)[nH]2)cc1	i	22.5*	i	538.0%*	CHO-K1 Tl ctr=-22.9;KCNQ1 pot spec=23.2*;KCNQ2 pot confirm=83.9*;Kir21 spec=11.2*;KCNQ2 W236L pot=i
CCOc1ccc(NC(=O)CN(C)C(=O)c2cn3ccccc3n2)cc1OCC	i	0.24	.	.
O=C(CSc1ccc2nnc(CCNC(=O)c3ccc(F)cc3)n2n1)NCC1CCCO1 (stereo not given)	i	.	.	.
O=C(COc1ccccc1Br)NCc1ccco1	i	0.03	.	.
COc1cccc(-n2c(=O)n(Cc3ccccc3)c(=O)c3[nH]cnc32)c1	i	.	.	.
COc1cccc(CN(C)C(=O)c2sccc2-c2ccccc2)c1OC	i	.	.	.
COc1cccc(CN2CCN(Cc3ccc(O)cc3)CC2CCO)c1 (stereo not given)	i	.	.	.
Oc1ccc(Br)cc1C=Nc1ccc(Cl)cc1	i	2.19	.	.
N#Cc1ccsc1NC(=O)C1CC(=O)N(Cc2ccccc2)C1 (stereo not given)	i	1.93	.	.
Nc1cc(-c2ccc(Br)cc2)nn1S(=O)(=O)c1cccc2nsnc12	i	6.94*	i	i	CHO-K1 Tl ctr=19.8*;KCNQ1 pot spec=-10.6;KCNQ2 pot confirm=-3.5;Kir21 spec=-42.4
CC(C)(C)c1ccccc1OCC(=O)Nc1ccccc1C(=O)NCc1cccnc1	i	2.29	77.0%*	i
OC(CNCc1ccccc1F)COc1cccc2ccccc12 (stereo not given)	i	.	72.5%*	i
Cc1cc(C)c2c(=O)[nH]c(SCC(=O)c3ccc(C)c(C)c3)nc2n1	i	1.31	.	.
O=C(/C=C/Sc1ccc(C(F)(F)F)cn1)c1ccccc1	i	1.3	.	.
O=C(NC1CCCC1)C(c1ccc(F)cc1)N(Cc1ccc(F)cc1)C(=O)CCl (stereo not given)	i	.	.	.
Fc1ccc(COc2ccc(Br)cc2CNCc2ccncc2)cc1	i	.	.	.
Cc1cc(NC(=O)C(C)SCC(=O)OCc2c(Cl)cccc2Cl)no1 (stereo not given)	i	.	.	.
CN(Cc1ccccc1F)C(=O)c1sccc1-c1ccccc1	i	.	53.5%*	i
